# Experimental data taken from PubChem BioAssay.
# Values joined by “and” are separate entries in the source; they are usually repeats but may differ in a detail not shown here. Equal entries are not always repeated. Active and inactive are the calls of the source.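 The calls were made as follows, unless noted: active = thallium flux through the channel raised or lowered by more than 3 SD from vehicle-only wells, actives on both sides; inactive = the rest.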
# Tests used:
# [1] = P. berghei load reduction in hepatocytes – cell-based, HepG2, luciferase luminescence, HepG2 viability, primary screen (AID 624349; in the data active = parasite load remaining mostly below about 12%, no sharp cut-off; inactive = mostly above about 10%;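 also: 100% = mean of DMSO negative control wells on the same plate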); details: P. berghei liver stage in HepG2, luciferase luminescence, concentration not given here; parasite load remaining: stronger effect = lower value; viability: measured here: HepG2 viability without parasites
# [2] = signal quenchers or enhancers, Cy5 substrate/SSB – biochemical, NIH Clinical Collection, E. coli SSB, artefact control for HCV NS3 helicase inhibitor project (AID 743268; call rule not given here); details: Cy5-oligo bound E. coli SSB, fluorescence interference
# [3] = system: Hepatitis C virus NS3 helicase; assay: blockers of NS3h binding to DNA – biochemical, fluorescence polarization, NIH Clinical Collection, primary screen (AID 743270; call rule not given here); details: NS3 helicase binding to Cy5-dT15 DNA, stronger effect = higher value, concentration not given here
# [4] = biological target: Single-stranded DNA-binding protein (Escherichia coli (strain K12)) (UniProt P0AGE0); assay: SSB-ssDNA binding inhibitors – biochemical, fluorescence polarization, NIH Clinical Collection, counter-screen for HCV NS3 helicase inhibitor project (AID 743271; in the data active = inhibition above about 28%); details: E. coli SSB-DNA binding, stronger effect = higher value, concentration not given here
# [5] = compounds distorting NS3 helicase fluorescence signal – biochemical, NIH Clinical Collection, artefact control for HCV NS3 helicase inhibitor project (AID 743272; call rule not given here;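 also: HCV NS3 helicase with a Cy5 labelled single stranded DNA probe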); details: fluorescence interference counterscreen, HCV NS3 helicase assay; stronger effect = lower value
# [6] = viability loss with induced miR-34 in A549 – imaging, A549 dox-inducible miR-34, nuclei and caspase counts, primary screen (AID 1347080;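 active = compounds whose cell count with miR-34 switched on is under 0.7 times the count with it off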); details: A549 miR-34 inducible, Hoechst nuclei count, 48 h
# [7] = MELAS cybrid and Rieske KO viability enhancers – cell-based, MELAS cybrids, Rieske KO mouse fibroblasts, CellTiter-Glo, primary screen (AID 1508586;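 active = mean z-score across replicates of 1.96 or higher in either the MELAS or the Rieske mutant cell line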;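 also: z relative to plate mean and SD of compound and empty wells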); details: low glucose
# [8] = galactose survival enhancers in mitochondrial complex I cybrids – cell-based, galactose medium, ATP luminescence, primary screen (AID 1645843;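 active = z-score of at least 1.8 in each of two replicates, scored against plate mean and spread of sample wells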;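 also: positive z means more ATP and so rescue of galactose-driven cybrid death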); details: complex I mutant cybrid cells, 72 h, stronger effect = higher value
# F380Y = assay: BK channel mutant inhibitors and activators – cell-based, U2OS BacMam, thallium flux, beta subunits, selectivity assay, profiling panel (AID 1259406); details: U2OS BacMam BK variants, at 30 µM;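 also: initial slope of Thallos dye fluorescence rise after thallium is added; log ratio against the mean of 0.3% DMSO vehicle wells on the same plate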
# F380Y/beta1 = assay: as above; details: U2OS BacMam BK variants, at 30 µM
# F380Y/beta2Delta = assay: as above; details: U2OS BacMam BK variants, at 30 µM
# F380Y/beta4 = assay: as above; details: U2OS BacMam BK variants, at 30 µM
# R275C = assay: as above; details: U2OS BacMam BK variants, at 30 µM
# R275C/beta1 = assay: as above; details: U2OS BacMam BK variants, at 30 µM
# R275C/beta2Delta = assay: as above; details: U2OS BacMam BK variants, at 30 µM
# R275C/beta4 = assay: as above; details: U2OS BacMam BK variants, at 30 µM
# R275C/Slo1WT/beta2 = assay: as above; details: U2OS BacMam BK variants, at 30 µM
# [9] = modulation of C. elegans fzo-1 (AID 1259413; call rule not given here;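 also: fzo-1 mutant C. elegans worms in liquid wells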); details: C. elegans fzo-1 modulator screen, mean read-out; stronger effect = higher value
# [10] = biological target: Calcium-activated potassium channel subunit alpha-1 (Homo sapiens) + Leucine-rich repeat-containing protein 26 (Homo sapiens) (UniProt Q12791+Q2I0M4); assay: BK channel mutant inhibitors and activators – cell-based, U2OS BacMam, thallium flux, beta subunits, selectivity assay, profiling panel (AID 1259406); details: U2OS BacMam BK variants, F380Y/Slo1WT/gamma1, at 30 µM;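 also: initial slope of Thallos dye fluorescence rise after thallium is added; log ratio against the mean of 0.3% DMSO vehicle wells on the same plate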
# Calcium-activated potassium channel subunit alpha-1 (Homo sapiens) + Leucine-rich repeat-containing protein 26 (Homo sapiens), sequence (Q2I0M4 whole entry, looked up, one chain of several): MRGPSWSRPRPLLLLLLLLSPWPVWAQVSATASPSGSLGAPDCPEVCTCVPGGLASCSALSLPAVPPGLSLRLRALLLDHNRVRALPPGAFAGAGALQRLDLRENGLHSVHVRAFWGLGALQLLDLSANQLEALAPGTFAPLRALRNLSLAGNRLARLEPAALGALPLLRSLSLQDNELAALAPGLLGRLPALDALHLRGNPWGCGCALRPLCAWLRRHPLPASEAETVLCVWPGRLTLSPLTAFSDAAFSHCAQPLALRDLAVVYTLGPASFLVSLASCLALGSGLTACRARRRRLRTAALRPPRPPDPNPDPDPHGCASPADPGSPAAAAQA
# [11] = stronger effect = lower value, cell number ratio, induced over uninduced
# [12] = measured here: relative caspase fold change +Dox/-Dox
# [13] = measured here: total cells with miR-34 induction, stronger effect = lower value
# [14] = measured here: total cells without miR-34 induction
compound,measurement,setting,value
CCN(CC)CCOc1ccc(C(=C(Cl)c2ccccc2)c2ccccc2)cc1,parasite load remaining,[1],-4.11% (inactive)
same,viability,[1],3.72%
same,fluorescence ratio,[2],0.76 (active)
same,inhibition,[3],-10.4% (inactive)
same,inhibition,[4],0.29% (inactive)
same,fluorescence ratio,[5],0.97 (inactive)
same,fold change,[6]; [11],1.09 (inactive) and 0.932 (inactive)
same,fold change,[6]; [12],2.63 and 0.76
same,cell count,[6]; [13],5020 and 7560
same,cell count,[6]; [14],4620 and 8110
same,z-score,"[7]; MELAS cybrid survival, CellTiter-Glo 48 h, stronger effect = higher value",-0.453 (inactive)
same,z-score,"[7]; Rieske KO mouse fibroblast survival, CellTiter-Glo 72 h",-0.778
same,z-score,[8],-1.52 (inactive)
same,log fold change Tl+ flux,F380Y,0.00267 (inactive)
same,log fold change Tl+ flux,F380Y/beta1,-0.533 (active)
same,log fold change Tl+ flux,F380Y/beta2Delta,0.0152 (inactive)
same,log fold change Tl+ flux,F380Y/beta4,-0.059 (inactive)
same,log fold change Tl+ flux,R275C,0.0156 (inactive)
same,log fold change Tl+ flux,R275C/beta1,0.0697 (inactive)
same,log fold change Tl+ flux,R275C/beta2Delta,-0.00533 (inactive)
same,log fold change Tl+ flux,R275C/beta4,0.493 (active)
same,log fold change Tl+ flux,R275C/Slo1WT/beta2,-0.157 (active)
CO/N=C(/C(=O)NC1C(=O)N2C(C(=O)O)=C(COC(C)=O)CSC12)c1csc(N)n1 (configuration not stated),mean signal,[9],238 (inactive)
CC(=O)OCC(=O)[C@@]1(O)CC[C@H]2[C@@H]3CCC4=CC(=O)CCC4(C)[C@H]3[C@@H](O)CC21C (some centres not stated),mean signal,[9],278 (inactive)
O=C1N=C(O)CN1N=Cc1ccc(-c2ccc([N+](=O)[O-])cc2)o1,parasite load remaining,[1],10.7% (inactive)
same,viability,[1],83.3%
same,fluorescence ratio,[2],1.04 (inactive)
same,inhibition,[3],0.45% (inactive)
same,inhibition,[4],7.91% (inactive)
same,fluorescence ratio,[5],0.97 (inactive)
same,fold change,[6]; [11],0.951 (inactive)
same,fold change,[6]; [12],1.68
same,cell count,[6]; [13],7170
same,cell count,[6]; [14],7540
same,z-score,[8],-0.1 (inactive)
same,log fold change Tl+ flux,F380Y,0.0284 (inactive)
same,log fold change Tl+ flux,F380Y/beta1,0.16 (active)
same,log fold change Tl+ flux,F380Y/beta2Delta,0.0246 (inactive)
same,log fold change Tl+ flux,F380Y/beta4,-0.0396 (inactive)
same,log fold change Tl+ flux,[10],0.0789 (inactive)
same,log fold change Tl+ flux,R275C,0.0615 (inactive)
same,log fold change Tl+ flux,R275C/beta1,0.0553 (inactive)
same,log fold change Tl+ flux,R275C/beta2Delta,0.0141 (inactive)
same,log fold change Tl+ flux,R275C/beta4,0.0532 (inactive)
same,log fold change Tl+ flux,R275C/Slo1WT/beta2,0.0367 (inactive)
C=CC1=C(C(=O)O)N2C(=O)[C@@H](NC(=O)C(=NO)c3csc(N)n3)[C@H]2SC1,parasite load remaining,[1],50% (inactive)
same,viability,[1],69.3%
same,fluorescence ratio,[2],1 (inactive)
same,inhibition,[3],11.1% (inactive)
same,inhibition,[4],96.5% (active)
same,fluorescence ratio,[5],0.91 (inactive)
same,log fold change Tl+ flux,F380Y,0.0518 (inactive)
same,log fold change Tl+ flux,F380Y/beta1,0.00826 (inactive)
same,log fold change Tl+ flux,F380Y/beta2Delta,0.0258 (inactive)
same,log fold change Tl+ flux,F380Y/beta4,0.0162 (inactive)
same,log fold change Tl+ flux,[10],-0.00804 (inactive)
same,log fold change Tl+ flux,R275C,-0.0491 (inactive)
same,log fold change Tl+ flux,R275C/beta1,0.0161 (inactive)
same,log fold change Tl+ flux,R275C/beta2Delta,0.037 (inactive)
same,log fold change Tl+ flux,R275C/beta4,0.0002 (inactive)
same,log fold change Tl+ flux,R275C/Slo1WT/beta2,0.0335 (inactive)
CC(=CCC1=C(C)C(=O)c2ccccc2C1=O)CCCC(C)CCCC(C)CCCC(C)C (configuration not stated),parasite load remaining,[1],49.5% (inactive)
same,viability,[1],97.8%
same,fluorescence ratio,[2],1.04 (inactive)
same,inhibition,[3],-1.36% (inactive)
same,inhibition,[4],3.34% (inactive)
same,fluorescence ratio,[5],0.97 (inactive)
same,fold change,[6]; [11],1.25 (inactive)
same,fold change,[6]; [12],2.78
same,cell count,[6]; [13],7560
same,cell count,[6]; [14],6060
same,z-score,[8],-1.38 (inactive)
same,log fold change Tl+ flux,F380Y,-0.0115 (inactive)
same,log fold change Tl+ flux,F380Y/beta1,0.045 (inactive)
same,log fold change Tl+ flux,F380Y/beta2Delta,0.0296 (inactive)
same,log fold change Tl+ flux,F380Y/beta4,0.0448 (inactive)
same,log fold change Tl+ flux,[10],0.0507 (inactive)
same,log fold change Tl+ flux,R275C,0.0242 (inactive)
same,log fold change Tl+ flux,R275C/beta1,0.0513 (inactive)
same,log fold change Tl+ flux,R275C/beta2Delta,0.0188 (inactive)
same,log fold change Tl+ flux,R275C/beta4,0.0575 (inactive)
same,log fold change Tl+ flux,R275C/Slo1WT/beta2,-0.0288 (inactive)
Cc1cc(=O)oc2cc(NC(=O)C3CCC(=O)N3)ccc12 (configuration not stated),parasite load remaining,[1],62.4% (inactive)
same,viability,[1],136%
same,fluorescence ratio,[2],0.96 (inactive)
same,inhibition,[3],1.36% (inactive)
same,inhibition,[4],11.7% (inactive)
same,fluorescence ratio,[5],0.91 (inactive)
same,fold change,[6]; [11],0.953 (inactive)
same,fold change,[6]; [12],1.59
same,cell count,[6]; [13],10900
same,cell count,[6]; [14],11400
same,z-score,[8],-0.335 (inactive)
same,log fold change Tl+ flux,F380Y,-0.00455 (inactive)
same,log fold change Tl+ flux,F380Y/beta1,-0.0136 (inactive)
same,log fold change Tl+ flux,F380Y/beta2Delta,-0.0131 (inactive)
same,log fold change Tl+ flux,F380Y/beta4,0.0184 (inactive)
same,log fold change Tl+ flux,[10],-0.00524 (inactive)
same,log fold change Tl+ flux,R275C,-0.000517 (inactive)
same,log fold change Tl+ flux,R275C/beta1,0.0432 (inactive)
same,log fold change Tl+ flux,R275C/beta2Delta,-0.00476 (inactive)
same,log fold change Tl+ flux,R275C/beta4,-0.0203 (inactive)
same,log fold change Tl+ flux,R275C/Slo1WT/beta2,-0.0148 (inactive)
CCCC1O[C@@H]2C[C@H]3[C@@H]4CCC5=CC(=O)C=CC5(C)[C@H]4[C@@H](O)CC3(C)C2(C(=O)CO)O1 (some centres not stated),mean signal,[9],259 (inactive)
CC(C)C[C@H](NC(=O)[C@@H](COC(C)(C)C)NC(=O)[C@H](Cc1ccc(O)cc1)NC(=O)[C@H](CO)NC(=O)[C@H](Cc1c[nH]c2ccccc12)NC(=O)[C@H](Cc1cnc[nH]1)NC(=O)[C@H]1CCC(=O)N1)C(=O)N[C@H](CCCN=C(N)N)C(=O)N1CCC[C@@H]1C(=O)NNC(N)=O,mean signal,[9],236 (inactive)
C=CC[C@@H]1C=C(C)C[C@H](C)C[C@H](OC)[C@H]2O[C@@](O)(C(=O)C(=O)N3CCCC[C@H]3C(=O)O[C@H](/C(C)=C/[C@@H]3CC[C@@H](O)[C@H](OC)C3)[C@H](C)[C@@H](O)CC1=O)[C@H](C)C[C@@H]2OC,parasite load remaining,[1],77.5% (inactive)
same,viability,[1],72.5%
same,fluorescence ratio,[2],0.94 (inactive)
same,inhibition,[3],-1.19% (inactive)
same,inhibition,[4],2.21% (inactive)
same,fluorescence ratio,[5],0.92 (inactive)
same,log fold change Tl+ flux,F380Y,-0.344 (active)
same,log fold change Tl+ flux,F380Y/beta1,-0.0137 (inactive)
same,log fold change Tl+ flux,F380Y/beta2Delta,-0.629 (active)
same,log fold change Tl+ flux,F380Y/beta4,0.109 (active)
same,log fold change Tl+ flux,[10],0.0458 (inactive)
same,log fold change Tl+ flux,R275C,-0.067 (inactive)
same,log fold change Tl+ flux,R275C/beta1,0.274 (active)
same,log fold change Tl+ flux,R275C/beta2Delta,0.123 (active)
same,log fold change Tl+ flux,R275C/beta4,0.467 (active)
same,log fold change Tl+ flux,R275C/Slo1WT/beta2,0.00553 (inactive)
COCC1=C(C(=O)OC(C)OC(=O)OC(C)C)N2C(=O)[C@@H](NC(=O)C(=NOC)c3csc(N)n3)[C@H]2SC1 (some centres not stated),parasite load remaining,[1],83.9% (inactive)
same,viability,[1],70.5%
same,fluorescence ratio,[2],0.97 (inactive)
same,inhibition,[3],1.98% (inactive)
same,inhibition,[4],-0.1% (inactive)
same,fluorescence ratio,[5],1 (inactive)
same,log fold change Tl+ flux,F380Y,0.0206 (inactive)
same,log fold change Tl+ flux,F380Y/beta1,0.0461 (inactive)
same,log fold change Tl+ flux,F380Y/beta2Delta,0.0192 (inactive)
same,log fold change Tl+ flux,F380Y/beta4,0.0327 (inactive)
same,log fold change Tl+ flux,[10],0.0109 (inactive)
same,log fold change Tl+ flux,R275C,0.00217 (inactive)
same,log fold change Tl+ flux,R275C/beta1,-0.0216 (inactive)
same,log fold change Tl+ flux,R275C/beta2Delta,0.0293 (inactive)
same,log fold change Tl+ flux,R275C/beta4,0.0115 (inactive)
same,log fold change Tl+ flux,R275C/Slo1WT/beta2,0.0178 (inactive)
